Measured values as given in ChEMBL document CHEMBL4513216, “Probing the Open Global Health Chemical Diversity Library for Multistage-Active Starting Points for Next-Generation Antimalarials” (ACS Infect Dis, 2020).
Hit rate of the full screen: of about 69,000 compounds, about 8,600 (12%) showed an effect of 50% or more. The sample as a whole holds a higher share of strong results than the screen did.

system: Plasmodium berghei; test: Screen against P. berghei liver stage (PbLuc), transformed with Luciferase, at 10uM; type: functional, HepG2; conditions: tested at 10 uM

SMILES | INHIBITION [%]
Cc1cnc(C(=O)N2CCN3C[C@H](OCc4cccnc4)C[C@H]3C2)cn1 | 52
Cc1cc(C)n(C2CN(CCc3ccccn3)C2)n1 | 28.2
COc1ccc(-c2nc(C3CCNCC3)cc3c2ncn3C)cc1 | 53
CCN(C)S(=O)(=O)NCC1CCN(Cc2ccccc2C)CC1 | 24
CN(C)C(=O)Cn1c(C2CC2)c(CN2CCSCC2)c2cccnc21 | 23
CC(CO)(NC(=O)NCc1ccc(Br)s1)C1CC1 (configuration not stated) | -12.7
Cc1ccc(C(=O)N(Cc2cccc(F)c2)C2CC2)c(=O)[nH]1 | -30.7
COCc1ncn2c1CN(C(=O)c1ccco1)CC2 | 4.57
Cc1cnn(CC2CN(c3nnc(C)c(C)c3C#N)CCO2)c1 (configuration not stated) | 15.635
CCc1c(C(=O)Nc2ccc(F)c(C(=O)NC)c2)cnn1CC(C)C | 30.9
CCN(Cc1ccncc1)S(C)(=O)=O | 14.3
CC(=O)c1ccc(-c2cnn(CC(=O)Nc3cc(C)nn3C)c2)nc1 | 28.7
O=C(N[C@@H]1CN(Cc2ccco2)[C@@H]2CCCO[C@@H]21)c1cscn1 | 8.6
CC(Cn1ccnc1)NC(=O)NCCN1CCCCCC1=O (configuration not stated) | 5.29
Fc1ccc(CN2CCCn3nnc(COCC4CC4)c3C2)cc1 | 46.6
CCN(CC)S(=O)(=O)N1CCCC(c2nccn2Cc2ccncc2)C1 (configuration not stated) | 70.1
Cc1ccoc1C(=O)NC1CCN(Cc2csc3c(F)cccc23)CC1 | 87.4
CN(C)CCOCc1cncc2c1CCN(C(=O)C1CCOCC1)C2 | 55.4
Cn1cccc1C(=O)N1CC[C@H]2[C@H]1CCN2CC1CCOCC1 | 27.5

SMILES | INHIBITION [%]
O=C(Cc1ccccc1F)NCC1CCN(CCN2CCOCC2)C1 (configuration not stated) | 64.7
Cc1noc(-c2ccnc(Oc3ccccc3CN3CCCCC3)c2)n1 | 56.3
O=C1CCCN1Cc1nnc2n1CCN(Cc1ccccn1)CC2 | -30.7
Cc1cnc(NC2CCN(CC(=O)Nc3ccccc3)CC2)nc1C | 14.8
O=C(C1CC=CC1)N1C[C@@H](OCc2cccnc2)[C@H]2OCCC[C@H]21 | 0.72
CC(C)Cc1cc(C(=O)N2CC(OCc3ccccc3F)C2)n(C)n1 | 43.2
O=C(NCCc1ccccn1)[C@@H]1CC[C@@H]2[C@@H](CCN2Cc2ccoc2)O1 | 59.9
Cn1cc(C(O)CNC(=O)c2cc(Br)ccc2Cl)cn1 (configuration not stated) | 19.8
CCC(C)(C)N(C)CCOc1cccc(S(C)(=O)=O)c1 | 23.2
CCOc1ncccc1NC(=O)C1CCS(=O)(=O)C1 (configuration not stated) | 11.9
CCOC(=O)CNC(=O)N1CCCC(CNC(=O)c2ccco2)C1 (configuration not stated) | 3.73
O=C1CC[C@@H](CN(Cc2ccncc2)Cc2nc(CC3CC3)no2)N1 | 36.6
Cc1cccc(CN2CCN(C(=O)c3cc(C4CC4)[nH]n3)CC2)c1 | -24.2
Cc1ccccc1NC(=O)N1CC[C@@H]2CN(CC(C)C)S(=O)(=O)[C@@H]2CC1 | -13.4
CC(C)C(=O)N1CCC[C@]2(C(=O)N(C)C)CN(c3ccccn3)C[C@@H]2C1 | -28
CCSCCC(C)N(C)C(=O)c1cc(C)on1 (configuration not stated) | -93.6
Cc1cc(C)n(CC(C)NCc2nc(-c3cccnc3)no2)n1 (configuration not stated) | 45.9
CN(Cc1ncnn1C)c1ccnc(Cc2ccccc2)n1 | -7.16
COCC(=O)N1CCC2(CC1)CCN(Cc1ccccn1)C2=O | 42.1

SMILES | INHIBITION [%]
c1ccc(OC[C@]23COC[C@H]2CN(C2CCOCC2)C3)nc1 | -4.32
Cc1cc(C2CCCN2C(=O)NCc2cccnc2)on1 (configuration not stated) | 55
CC1CN(CC(=O)NCCc2ccncc2)Cc2ccccc2O1 (configuration not stated) | 60.9
CN(Cc1cnn(C)c1)C(=O)NC1CCCC1 | 8.38
O=C(Nc1ccccc1CCO)c1cccc(CN2CC[C@H](O)C2)c1 | 23.9
Cc1cc(C(=O)N2CC[C@H]3[C@H](C[C@@H](CN4CCCC4)N3C)C2)c(C)o1 | 39.5
O=C(NCCOc1ccc(Cl)cn1)Nc1ccccn1 | -34.8
COc1ccc(-c2cc(C3(O)CCN(C)CC3)on2)cc1 | 19.3
Cc1cnn(CCNCc2nnc(-c3ccc(F)cc3)o2)c1 | -35.7
CCOCCCNCc1cc2c(C)cc(C)cc2n2c(=O)n(C)nc12 | 51.5
COc1cc2c(cc1CNC(=O)Cc1cc(C)[nH]n1)OC(C)C2 (configuration not stated) | 46.6
COC(=O)C1CCN(C(=O)Cn2ccc(-c3ccccc3)n2)CC1 | -35
CN1CC(=O)N(c2ccsc2)CC12CCN(C(=O)Nc1ccccc1)C2 (configuration not stated) | 1.94
CCS(=O)(=O)c1ccc(N2CCC(NC(=O)C3CCCCC3)CC2)cc1 | 37.7
CC1(NC(=O)Cc2cccs2)CCS(=O)(=O)C1 (configuration not stated) | 43.1
Cc1nc(O)c2nnn(C[C@H]3CCCN3C(=O)c3cccs3)c2n1 | 31.6
Cc1nnc(NCCC(=O)NCc2ccccc2)c(C#N)c1C | 12.3
Cc1nc(C2CCN(S(C)(=O)=O)CC2)nc(N2CCCC2)c1C | 11.25
CCOc1ncccc1NC(=O)NC1CCN(C(=O)C2CC2)CC1 | 41.2
